In all, about 8,300 sequences were measured (“log2 fold change of degron read counts, EGFP-low vs EGFP+ sorted cells (limma voom), compound-induced degradation”: median about -1.1, highest 2% from about 3.2 on). Many of the other results were omitted from the sample, so the highest values are more common in it than they were.
T1: CRBN, Q96SW2
T1 chain: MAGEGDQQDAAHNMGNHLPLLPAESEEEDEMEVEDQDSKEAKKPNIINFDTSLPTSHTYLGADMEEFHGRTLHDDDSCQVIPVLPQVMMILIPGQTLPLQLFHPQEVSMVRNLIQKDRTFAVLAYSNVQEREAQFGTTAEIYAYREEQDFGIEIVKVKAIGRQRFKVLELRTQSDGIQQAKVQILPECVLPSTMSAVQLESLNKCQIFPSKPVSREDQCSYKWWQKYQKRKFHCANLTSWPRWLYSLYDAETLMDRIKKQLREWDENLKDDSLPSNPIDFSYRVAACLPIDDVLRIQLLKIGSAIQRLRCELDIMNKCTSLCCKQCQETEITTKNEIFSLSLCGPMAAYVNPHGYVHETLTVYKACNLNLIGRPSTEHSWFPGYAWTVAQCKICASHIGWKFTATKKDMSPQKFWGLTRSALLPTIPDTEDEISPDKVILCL

B1: 46F_47D_49E_50V_52G_53A_54T_55F_67L_, Q9UKT9 (peptide)
chain: FDCEVCGATFTQKGNLLRHIKL
B2: 46F_47A_49E_50V_52G_53A_54T_55F_67L_, Q9UKT9 (peptide)
chain: FACEVCGATFTQKGNLLRHIKL
B3: 46F_47C_49E_50V_52G_53A_54T_55F_67L_, Q9UKT9 (peptide)
chain: FCCEVCGATFTQKGNLLRHIKL
B4: 46F_47K_49E_50V_52G_53A_54T_55F_67L_, Q9UKT9 (peptide)
chain: FKCEVCGATFTQKGNLLRHIKL
B5: 46L_47L_49E_50I_52G_53F_54N_55C_67L_, Q9UKT9 (peptide)
chain: LLCEICGFNCTQKGNLLRHIKL
B6: 46F_47Y_49E_50I_52G_53R_54P_55F_67L_, Q9UKT9 (peptide)
chain: FYCEICGRPFTQKGNLLRHIKL
B7: 46F_47A_49N_50Q_52G_53H_54H_55F_67L_, Q9UKT9 (peptide)
chain: FACNQCGHHFTQKGNLLRHIKL
B8: 46F_47D_49N_50Q_52G_53A_54S_55F_67L_, Q9UKT9 (peptide)
chain: FDCNQCGASFTQKGNLLRHIKL
B9: 46F_47Y_49P_50I_52G_53H_54Y_55F_67L_, Q9UKT9 (peptide)
chain: FYCPICGHYFTQKGNLLRHIKL
B10: 46F_47W_49P_50I_52G_53A_54F_55F_67L_, Q9UKT9 (peptide)
chain: FWCPICGAFFTQKGNLLRHIKL
B11: 46L_47K_49N_50Q_52G_53F_54Q_55C_67L_, Q9UKT9 (peptide)
chain: LKCNQCGFQCTQKGNLLRHIKL
B12: 46F_47K_49D_50Q_52G_53A_54E_55F_67L_, Q9UKT9 (peptide)
chain: FKCDQCGAEFTQKGNLLRHIKL
B13: 46F_47V_49E_50V_52G_53A_54T_55F_67L_, Q9UKT9 (peptide)
chain: FVCEVCGATFTQKGNLLRHIKL
B14: 46F_47F_49E_50V_52G_53A_54T_55F_67L_, Q9UKT9 (peptide)
chain: FFCEVCGATFTQKGNLLRHIKL
B15: 46F_47L_49E_50V_52G_53A_54T_55F_67L_, Q9UKT9 (peptide)
chain: FLCEVCGATFTQKGNLLRHIKL
B16: 46F_47L_49P_50I_52G_53R_54G_55F_67L_, Q9UKT9 (peptide)
chain: FLCPICGRGFTQKGNLLRHIKL
B17: 46F_47F_49P_50I_52G_53A_54H_55F_67L_, Q9UKT9 (peptide)
chain: FFCPICGAHFTQKGNLLRHIKL
B18: 46F_47G_49P_50I_52G_53A_54H_55F_67L_, Q9UKT9 (peptide)
chain: FGCPICGAHFTQKGNLLRHIKL
B19: 46F_47Q_49P_50I_52G_53A_54H_55F_67L_, Q9UKT9 (peptide)
chain: FQCPICGAHFTQKGNLLRHIKL
B20: 46F_47Y_49P_50I_52G_53A_54H_55F_67L_, Q9UKT9 (peptide)
chain: FYCPICGAHFTQKGNLLRHIKL
B21: 46F_47A_49P_50I_52G_53A_54H_55F_67L_, Q9UKT9 (peptide)
chain: FACPICGAHFTQKGNLLRHIKL
B22: 46F_47C_49P_50I_52G_53A_54H_55F_67L_, Q9UKT9 (peptide)
chain: FCCPICGAHFTQKGNLLRHIKL
B23: 46F_47S_49P_50I_52G_53A_54H_55F_67L_, Q9UKT9 (peptide)
chain: FSCPICGAHFTQKGNLLRHIKL
B24: 46F_47W_49P_50I_52G_53A_54H_55F_67L_, Q9UKT9 (peptide)
chain: FWCPICGAHFTQKGNLLRHIKL
B25: 46F_47V_49P_50I_52G_53A_54H_55F_67L_, Q9UKT9 (peptide)
chain: FVCPICGAHFTQKGNLLRHIKL
B26: 46F_47E_49E_50Q_52G_53A_54D_55F_67L_, Q9UKT9 (peptide)
chain: FECEQCGADFTQKGNLLRHIKL
B27: 46F_47W_49P_50V_52G_53A_54L_55F_67L_, Q9UKT9 (peptide)
chain: FWCPVCGALFTQKGNLLRHIKL
B28: 46F_47Y_49E_50I_52G_53R_54E_55F_67L_, Q9UKT9 (peptide)
chain: FYCEICGREFTQKGNLLRHIKL

Biological target: T1, CRBN, Q96SW2
Assay: log2 fold change of degron read counts, EGFP-low vs EGFP+ sorted cells (limma voom), compound-induced degradation; higher = more compound-induced degradation of the degron-EGFP fusion; degrons are variants of IKZF1/3 zinc finger 2; compound dose not given here
Details: Jurkat, 18 h
[1] = compound: compound 19 (5-tert-butyl-thalidomide)
[2] = compound: compound 22 (5-morpholino-thalidomide)
[3] = compound: compound 33 (diphenyl IMiD analogue)
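Also: pooled lentiviral library of zinc finger degron-EGFP fusions in mCherry-positive Jurkat cells, FACS-sorted after compound exposure, with degron abundance counted by next-generation sequencing.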

| Sequence | log2 fold change of degron read counts [1] | log2 fold change of degron read counts [2] | log2 fold change of degron read counts [3] | log2 fold change of degron read counts (compound: thalidomide) |
| --- | --- | --- | --- | --- |
| B1 | 0.941 | -0.571 | -0.022 | 0.317 |
| B2 | 3.32 | 2.03 | 0.449 | -0.11 |
| B3 | 1.77 | 2.12 | 2.55 | 2.46 |
| B4 | -1.63 | -3.47 | -2.68 | -1.11 |
| B5 | -1.18 | -1.96 | -1.11 | -0.267 |
| B6 | 3.04 | 1.62 | 1.39 | 0.0233 |
| B7 | -2.3 | -2.72 | -2.62 | -2.01 |
| B8 | -2.01 | -2.73 | -2.35 | -2.1 |
| B9 | -0.992 | -1.44 | -0.727 | -1.13 |
| B10 | 2.39 | 3 | 1.83 | 0.77 |
| B11 | -2.34 | -2.76 | -2.86 | -2.48 |
| B12 | -2.81 | -1.6 | -3.49 | -3 |
| B13 | -0.246 | 1.36 | 1.98 | 2.24 |
| B14 | 2.72 | 3.74 | 1.9 | 1.47 |
| B15 | -1.71 | -1.32 | 0.752 | 1.34 |
| B16 | -1.58 | -1.94 | -0.785 | -0.724 |
| B17 | 2.66 | 2.83 | 1.81 | 0.615 |
| B18 | 2.89 | 1.31 | 1.51 | 0.333 |
| B19 | 0.0422 | 1.5 | 1.32 | 3.32 |
| B20 | 3.12 | 3.56 | 2.1 | 0.702 |
| B21 | 3.08 | 1 | 0.948 | 0.563 |
| B22 | 1.94 | 0.949 | 1.85 | 1.24 |
| B23 | 2.35 | 1.14 | 1.5 | 1.13 |
| B24 | 2.66 | 3.51 | 1.81 | 0.881 |
| B25 | -0.217 | 2.12 | 1.37 | 2.41 |
| B26 | -3.85 | -4.35 | -2.06 | -2.36 |
| B27 | 1.3 | 2.3 | 1.77 | 0.113 |
| B28 | -0.515 | -1.07 | -0.325 | -1.93 |
